Nine compounds from PubChem BioAssay (NCI) can be followed below.

The panel holds about 83,000 compounds, 20% with a hit somewhere; the sample as a whole holds those more often.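 Note: values are percent growth. 100 is the growth of untreated cells, values between 100 and 0 indicate rising inhibition; between -100 and 0 indicates cell death.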 Unmarked numbers belong to inactive results. Activity calls are given as the source filed them. The calls were made as follows: active = growth percent below 10; inactive = the rest.

Common to all, as to experiment: NCI-60 one-dose screen, 48 h (100 = growth as untreated, 0 = no growth, -100 = all killed)
Holding throughout (details): 10 µM unless noted

Assay [1] concerns NCI-H23 lung.
Assay [2] concerns NCI-H226 lung.
For assay [3], the system named is NCI-H322M lung.
For assay [4], the system named is HOP-62 NSCLC.
Assay [5] has as its system NCI-H460 lung.
Assay [6] relates to HOP-92 NSCLC.
In assay [7] the test system is NCI-H522 lung.
For assay [8], the system named is A549/ATCC NSCLC.
Assay [9] deals with 786-0 renal.
Assay [10] has as its system COLO 205 colon.
Assay [11] relates to DU-145 prostate.
Assay [12] concerns K-562 leukemia.
For assay [13], the system named is MALME-3M melanoma.
Assay [14] relates to MDA-MB-231 breast.
For assay [15], the system named is SF-268 CNS.
The subject of assay [16] is SF-295 CNS.
Assay [17] deals with SF-539 CNS.
In assay [18] the test system is M14 melanoma.
For assay [19], the system named is RXF 393 renal.

With `COc1ccc(OC)c(NC2=C(SCCc3ccccc3)C(=O)c3ccccc3C2=O)c1`, the growth in assay [1] is 45.2%; in assay [2] it was 78.8%; in [3] it was 89.7%; in assay [4], 97.8%; in assay [5] it was 91.6%; in assay [6] it was 77.8%. Also, the growth in assay [7] is 73%; in assay [8], 87.2%; in [9] it was 100%; in assay [10] it was 95.6%; in assay [11] it was 92.2%; in [12], 91.2%. The growth in [13] is 90.8%; in [14], 62.8%; in assay [15], 84.6%; in assay [16] it was 92.2%; in [17], 85.7%; in assay [18], 83.3%.
Consider `CC(C)c1ccc(/C=N/Nc2nc3ccccc3s2)cc1`, for which the growth in assay [1] is 80.4%; in assay [2], 81.7%; in assay [3], 96%; in [4], 87.8%; in [5], 95.2%; in assay [6], 82.5%. The growth in assay [7] was 85%; in [8], 85.8%; in assay [9], 108%; in assay [10] it was 88.5%; in assay [11], 101%; in assay [12], 85.5%. Moreover, the growth was 62.9% in assay [13]; 81.6% in assay [14]; 99.2% in assay [15]; 98.5% in assay [16]; 103% in [17]; 94.5% in assay [18].
Consider `CCC1(/C=N/NC(N)=S)NC(=O)NC1=O` (configuration not stated), for which the growth in [1] is 99.2%; in assay [2], 96.6%; in assay [3] it was 106%; in assay [4], 78.8%; in assay [5], 109%; in assay [6] it was 95.5%. Further, the growth is 83.2% in assay [7]; 62.5% in assay [8]; 105% in [9]; 111% in assay [10]; 112% in assay [11]; 109% in assay [12]. The growth in assay [13] is 107%; in assay [14], 102%; in assay [15], 106%; in [16] it was 107%; in assay [17], 109%; in assay [18], 103%.
In the case of `C=C1C(=O)O[C@H]2[C@H]1CC/C(C=Nc1c(N)cc(C(F)(F)F)cc1C(F)(F)F)=C\CC[C@@]1(C)O[C@@H]21`, the growth was -29% (active) in assay [1]; -53.1% (active) in assay [2]; 49.3% in assay [3]; 21.3% in assay [4]; -17.9% (active) in assay [5]; -39.9% (active) in assay [6]. Further, the growth in [7] is -55.4% (active); in [8], 11.9%; in assay [9], -66.5% (active); in [10], -59.7% (active); in assay [11], 5.82% (active); in assay [12], -4.88% (active). Further, the growth in [14] is -49.5% (active); in assay [19] it was -81.6% (active); in assay [15], 1.5% (active); in assay [16], 49.7%; in assay [17] it was -84.5% (active); in assay [18], -61.2% (active).
On to `COc1ccc2c(CCCCC(c3ccccc3)c3ccccc3)c3[n+](cc2c1OC)CCc1cc2c(cc1-3)OCO2`, for which the growth in assay [1] is -66.5% (active); in assay [2], -55% (active); in assay [3], 11.1%; in assay [4], -42.7% (active); in assay [5] it was -83% (active); in assay [6] it was -72.7% (active). Besides, the growth in assay [7] was -57.5% (active); in assay [8], -22.5% (active); in assay [9] it was -75.8% (active); in assay [10] it was -77.3% (active); in assay [11], -80% (active); in assay [12], -7.74% (active). Moreover, the growth is -80.9% (active) in [13]; -75.1% (active) in assay [14]; -60.7% (active) in assay [15]; -84.2% (active) in assay [16]; -64.5% (active) in [17]; -76.1% (active) in assay [18].
Consider `C=C1[C@@H](O)C[C@H]2C(C)(C)C[C@H](Cl)C[C@]2(C)[C@H]1C[C@H](O)[C@H]1CC(=O)NC1=O`, for which the growth in assay [1] is -36.2% (active); in assay [2], -25.8% (active); in assay [3], -8.41% (active); in assay [4], -38.4% (active); in assay [5] it was -11.5% (active); in assay [6], -13.5% (active). In addition, the growth is -36.8% (active) in assay [7]; -14.1% (active) in assay [8]; -33.2% (active) in assay [9]; -62.5% (active) in [10]; -29.1% (active) in assay [11]; 1.91% (active) in [12]. In addition, the growth in assay [14] is -31% (active); in assay [19], -63.2% (active); in [15], -20.8% (active); in assay [16] it was -29.2% (active); in [17], -35.4% (active); in assay [18] it was -75.5% (active).
Take `Clc1nc(Cl)c2ncn(C/C=C\Cn3cnc4c(Cl)nc(Cl)nc43)c2n1`: the growth in assay [1] is 9.28% (active); in [2], -59.2% (active); in assay [3], 21.4%; in assay [4], 23.4%; in assay [5], 3.79% (active); in assay [6], -34.2% (active). Besides, the growth was -76.7% (active) in [7]; -7.32% (active) in assay [8]; -9.15% (active) in assay [9]; -41.1% (active) in assay [10]; -98.4% (active) in [11]; -24.8% (active) in assay [12]. In addition, the growth was -72.7% (active) in assay [13]; -68.5% (active) in assay [14]; -2.21% (active) in assay [15]; -32.9% (active) in assay [16]; -52.9% (active) in assay [17]; -32.9% (active) in assay [18].
In the case of `CC(C)(C)CC(C)(C)Nc1c(-c2c(O)c3ccccc3oc2=O)nc2c(Cl)cc(C(F)(F)F)cn12`, the growth in assay [1] is 103%; in assay [2] it was 97.5%; in [3], 94%; in assay [4], 92.5%; in [5] it was 107%; in assay [6], 87.7%. For the same compound, the growth was 81.4% in assay [7]; 85.5% in assay [8]; 97% in assay [9]; 112% in assay [10]; 114% in assay [11]; 94% in assay [12]. Further, the growth in assay [14] is 100%; in assay [19], 110%; in [15], 107%; in assay [16] it was 95.9%; in assay [17], 99.1%; in assay [18], 92.2%.
With `N#Cc1c(-c2ccc(C(F)(F)F)cc2)c(F)c(NCCC2CCC(O)C2)n2c1nc1ccccc12` (configuration not stated), the growth in assay [1] was 72.5%; in assay [2], 69.2%; in assay [3], 58.5%; in assay [4], 59.2%; in [5], 42%; in assay [6] it was 32.5%. The growth is 65.7% in [7]; 52.8% in assay [8]; 69.4% in assay [9]; 41.1% in assay [10]; 47.2% in [11]; 25.9% in assay [12]. Also, the growth was 22.1% in assay [14]; 41.4% in assay [19]; 70.7% in [15]; 55.4% in [16]; 71.1% in [17]; 18.4% in [18].
